Test results reported in PubChem BioAssay AID1159580 (chemical genetic matrix, 2015).
Where “and” joins values, the source holds several entries; their conditions need not be identical. Equal values may be shown once. Out of some 5,500 compounds screened, about 2,000 (36%) were called active. Not shown: some 18% with an inconclusive outcome. No stated cut-off is given here; in the data, active means normalized growth mostly below about 0.91 (no sharp cut-off); inconclusive means no clear call, values can overlap the other calls; inactive means mostly above about 0.92. Some of the results follow.

Assay: chemical genetic growth profiling, strain panel (AID 1159580);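 further: tested at 20 µM; growth read once vehicle control cultures reached saturation at 30 °C; 1 = growth at the plate median or of vehicle wells; lower values mean less growth of the strain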
Details: S. cerevisiae deletion strains, growth OD

Measured: normalized growth

O=C(O)c1cccnc1C(=O)O
inactive: locus YAL013W, strain DEP1, active compounds read low 1.01 and 1.02 | locus YAL021C, strain ccr4, active compounds read low 1.02 | locus YAL026C, strain drs2, active compounds read low 1 | locus YAL030W, strain snc1, active compounds read low 0.999 | locus YAL040C, strain CLN3, active compounds read low 1.05 | locus YBL061C, strain skt5, active compounds read low 1 | locus YBR009C, strain hhf1, active compounds read low 1.03 | locus YBR021W, strain FUR4, active compounds read low 1.03 | locus YBR023C, strain chs3, active compounds read low 0.996 | locus YBR171W, strain sec66, active compounds read low 0.992 | locus YBR229C, strain ROT2, active compounds read low 1.03 | locus YBR231C, strain swc5, active compounds read low 1.04 | locus YBR279W, strain paf1, active compounds read low 0.998 | locus YCL011C, strain gbp2, active compounds read low 1.02 | locus YCL016C, strain dcc1, active compounds read low 1.01 | locus YCL029C, strain bik1, active compounds read low 0.991 | locus YCL061C, strain MRC1 (second series), active compounds read low 1 | locus YCL069W, strain vba3, active compounds read low 1 | locus YCR088W, strain abp1, active compounds read low 0.99 | locus YDL005C, strain med2, active compounds read low 0.98 | locus YDL035C, strain GPR1, active compounds read low 1.03 | locus YDL040C, strain nat1, active compounds read low 0.985 | locus YDL074C, strain BRE1, active compounds read low 1.07 | locus YDL101C, strain DUN1, active compounds read low 1.04 | locus YDL134C, strain PPH21, active compounds read low 1.03 | locus YDL185W, strain tfp1, active compounds read low 0.976 | locus YDL192W, strain arf1, active compounds read low 1 | locus YDR001C, strain nth1, active compounds read low 0.99 | locus YDR069C, strain doa4, active compounds read low 1 | locus YDR101C, strain arx1, active compounds read low 0.997 | locus YDR137W, strain rgp1, active compounds read low 1.01 | locus YDR150W, strain NUM1, active compounds read low 1.02 | locus YDR159W, strain sac3, active compounds read low 0.986 | locus YDR162C, strain NBP2, active compounds read low 1.02 | locus YDR195W, strain ref2 1.05 | locus YDR297W, strain sur2, active compounds read low 1 | locus YDR318W, strain mcm21, active compounds read low 0.997 | locus YDR334W, strain swr1, active compounds read low 0.979 | locus YDR335W, strain msn5, active compounds read low 1 | locus YDR363W, strain ESC2, active compounds read low 1.04 | locus YDR388W, active compounds read low 0.986 | locus YDR392W, strain spt3, active compounds read low 0.984 | locus YDR502C, strain sam2, active compounds read low 1.01 | locus YEL003W, strain gim4, active compounds read low 0.995 | locus YEL037C, strain rad23, active compounds read low 0.989 | locus YEL061C, strain CIN8 (second series), active compounds read low 0.979 | locus YEL061C, strain CIN8, active compounds read low 1.02 | locus YER002W, strain NOP16, active compounds read low 0.994 | locus YER015W, strain faa2, active compounds read low 1.01 | locus YER016W, strain bim1, active compounds read low 0.967 | locus YER110C, active compounds read low 1 | locus YER111C, strain swi4, active compounds read low 0.986 | locus YER155C, strain BEM2 (second series), active compounds read low 1.05 | locus YER155C, strain BEM2, active compounds read low 1.01 | locus YER167W, strain BCK2, active compounds read low 1.02 | locus YFR010W, strain ubp6, active compounds read low 1.03 | locus YGL078C, strain dbp3, active compounds read low 0.983 | locus YGL086W, strain mad1, active compounds read low 1.01 | locus YGL167C, strain pmr1, active compounds read low 1 | locus YGL173C, strain kem1, active compounds read low 1 | locus YGL227W, strain vid30, active compounds read low 0.972 | locus YGL240W, strain doc1, active compounds read low 1.01 | locus YGL248W, strain PDE1, active compounds read low 1.03 | locus YGL253W, strain hxk2, active compounds read low 1.01 | locus YGR078C, strain PAC10, active compounds read low 1.01 | locus YGR135W, strain pre9, active compounds read low 1.01 | locus YGR229C, strain SMI1, active compounds read low 1.04 | locus YGR252W, strain gcn5, active compounds read low 0.938 | locus YHR013C, strain ard1, active compounds read low 1 | locus YHR027C, strain rpn1, active compounds read low 1.02 | locus YHR030C, strain SLT2, active compounds read low 1.02 and 0.992 | locus YHR079C, strain IRE1 (second series), active compounds read low 0.981 | locus YHR079C, strain IRE1, active compounds read low 1 | locus YHR094C, strain hxt1, active compounds read low 0.983 | locus YHR129C, strain ARP1, active compounds read low 1.01 | locus YHR142W, strain chs7, active compounds read low 1.02 | locus YHR200W, strain rpn10, active compounds read low 0.984 | locus YIL066C, strain RNR3, active compounds read low 1.05 | locus YIL073C, strain SPO22, active compounds read low 1.01 | locus YIL125W, strain kgd1, active compounds read low 0.971 | locus YIR030C, strain dcg1, active compounds read low 0.998 | locus YJL092W, strain hpr5, active compounds read low 0.99 | locus YJL095W, strain BCK1 (second series), active compounds read low 1.01 | locus YJL095W, strain BCK1, active compounds read low 1.07 and 0.998 | locus YJL115W, strain asf1, active compounds read low 0.984 | locus YJL129C, strain trk1, active compounds read low 0.986 | locus YJL134W, strain LCB3, active compounds read low 1.01 | locus YJL154C, strain vps35, active compounds read low 0.998 | locus YJL164C, strain tpk1, active compounds read low 1.03 | locus YJL166W, strain qcr8, active compounds read low 1.03 | locus YJL168C, strain set2, active compounds read low 0.978 | locus YJL187C, strain SWE1 (second series), active compounds read low 1.05 | locus YJL187C, strain SWE1, active compounds read low 1 | locus YJR043C, strain POL32, active compounds read low 1.02
